Among all 48,000 compounds or so, about 1,200 (2.5%) were called active. Another 2% or so got no clear call; they are omitted. Only a selection was taken, and actives are over-represented in it overall. Unmarked numbers belong to inactive results.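 Rule for the calls: active = activation of at least 60% and not above a set upper limit (about 1 call in 100 departs from these limits); inconclusive = activation of 40% to 60%, or above that upper limit; inactive = activation under 40%.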

Probable G-protein coupled receptor 32 (Homo sapiens), sequence (O75388 whole entry, looked up): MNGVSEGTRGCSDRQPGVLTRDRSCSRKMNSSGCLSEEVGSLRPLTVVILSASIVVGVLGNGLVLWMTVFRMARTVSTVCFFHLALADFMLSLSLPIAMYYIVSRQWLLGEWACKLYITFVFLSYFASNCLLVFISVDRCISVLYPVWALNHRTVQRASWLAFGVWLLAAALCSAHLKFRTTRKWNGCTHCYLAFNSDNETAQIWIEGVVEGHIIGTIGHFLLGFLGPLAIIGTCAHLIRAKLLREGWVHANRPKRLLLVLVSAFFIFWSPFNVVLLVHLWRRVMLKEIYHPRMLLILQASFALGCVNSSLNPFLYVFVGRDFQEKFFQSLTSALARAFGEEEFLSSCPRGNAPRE

This assay addresses Probable G-protein coupled receptor 32 (Homo sapiens) (UniProt O75388). Description: qHTS for Agonists of Human Resolvin D1 Receptor DRV1. The following applies: CHO-K1 GPR32 beta-arrestin PathHunter luminescence, 90 min; at 76.9 µM; stronger effect = higher value; zero percent set by DMSO-only wells. The text has this: Endogenous resolution of inflammation is known to be transduced through various GPCRs and their natural mediators of lipid nature. Resolvin D1 (RvD1) is one of the active players in resolution of acute inflammation through regulation of anti-inflammatory pathways; it is known to enhance phagocytosis of human macrophages, limits neutrophils infiltration, etc. […] The search for GPR32-activating small molecules with anti-inflammatory effects similar to its natural omega-3 derivative ligand in order to use them as research tools for further studies of inflammation and its resolution was the goal of this screening project. For primary screening assay, we used CHO-K1 GPR32 beta-arrestin cell line (DiscoveRx, #93-0321C2A) and the PathHunter(R) beta-Arrestin Assay (DiscoveRx) which measures recruitment of beta-arrestin to the GPR32 and generates chemiluminescent signal. These engineered cells stably transfected with GPR32 co-express GPR32-fused small 42-amino acid fragment of beta-Gal called ProLinktrade mark, and […] -tagged beta-Arrestin fusion protein. When GPR32 is activated by a ligand, it stimulates binding of beta -Arrestin to ProLink-tagged GPR32, and two parts of beta-Gal complement forming a functional enzyme. Upon substrate (PathHunter(R) Detection reagent) addition, beta-Gal hydrolyzes it and generates a chemiluminescent signal.
The cells were thawed and plated in thawing media containing F-12 HAM (Invitrogen, #11765-054), 10% FBS (Invitrogen, #10082), 1x Glutamine, and 1x Pen/Strep onto the 175-mm flask for 24 hours. Then, thawing media was replaced with Growth media which contains 800microg/mL Geneticin (Invitrogen, #10131) and 300microg/mL Hygromycin B (Invitrogen, #10687) in addition to described above. For the assay, the cells were harvested at ~80% confluent stage with Cell Dissociation buffer (Gibco, #13151), and seeded at 2,500 cells/ 3microL/well in assay media (PathHunter(R) Cell Plating Reagent, DiscoverX, #93-0563R1B) using MultiDrop Combi dispenser (Thermo Scientific, Logan, UT) onto white solid bottom tissue culture-treated 1536-well plates (Greiner # 789173-F) and allowed to attach overnight at 37 degrees C, 95% humidity, 5% CO2, . Next, 23nL/well of compound solutions in DMSO were added with a Pin Tool (Kalypsis, San Diego, CA) to the assay plates. As the basal control (EC0), 23 nL/well of DMSO was used on each plate. The cells were incubated in the presence of compounds or DMSO for 90 minutes at 37 degrees C, 5% CO2. Subsequently, 1.5microL/well of PathHunter(R) Detection Reagent prepared per the manufacturer's instructions was added to the assay plates with BioRAPTR FRDtrade mark dispenser (Beckman Coulter, San Francisco, CA) and incubated for 1 hour at ambient temperature prior to the measurement of the luminescent signal on ViewLux(R) uHTS Microplate Imager (Perkin Elmer, Waltham, MA).
Background: Quantitative high-throughput screening tests each substance at several concentrations.
On to `CCn1cc(C(=O)NCc2ccc(C)cc2)c(=O)c2cc(S(=O)(=O)N3CCc4ccccc4C3)ccc21`, for which the activation was 70.1% (active).

Turning to `CC1CCCCN1Cc1c(O)ccc2c(=O)c(-c3cccc(Cl)c3)c(C(F)(F)F)oc12` (stereo not drawn), the activation was -11.7%.

For `CCCCCCc1ccc(O)cc1O`, the activation is 89.2% (active).

In the case of `Cc1ccc(OCC(=O)Nc2ccc(OCc3cc(=O)n4c(C)csc4n3)cc2)cc1C`, the activation was -16.1%.

For `COc1cccc(C(=O)Nc2nnc(S(=O)(=O)N3CCOCC3)s2)c1`, the activation is 69.6% (active).

Consider `COc1ccc(-c2noc(CCC(=O)N(C)c3ccccc3C)n2)cc1`, for which the activation was 107% (active).

Take `CSc1ccc(CCNC(=O)c2ccc3c(c2)nc2n3CCOC2)cc1`: the activation was -8.85%.

With `CC(C)c1ccc(NC(=O)c2ccc3c(O)c(S(=O)(=O)c4ccccc4)c(=O)[nH]c3c2)cc1`, the activation was -0.853%.

For the molecule `CCN(CCCNC(=O)Cn1ncc2c3ccccc3n(C)c2c1=O)Cc1ccccc1`, the activation is -3.31%.

As to `CC1=C(c2ccc(Cl)cc2)S(=O)(=O)N=C1N1CCN(c2cc(C)ccc2C)CC1`, the activation is -14.2%.

In the case of `CCOc1cccc(NC(=O)CSc2ncc(-c3ccc(Cl)cc3)[nH]2)c1`, the activation was -15.1%.

Turning to `CSc1ccccc1-c1nnc(NC(=O)c2ccc3c(c2)OCCO3)o1`, the activation is -21.8%.

Take `CCOc1ccc(-c2n[nH]c3c2C(c2ccccc2OC)N(c2ccc(Br)cc2)C3=O)cc1` (stereo not drawn): the activation was -5.97%.

With `COc1cccc(CNc2nccn(-c3ccc(OC)c(OC)c3)c2=O)c1`, the activation was -0.901%.

Turning to `CCc1ccccc1NC(=O)N1CCN(C(=O)c2nsc3ccccc23)CC1`, the activation is -15.9%.

Turning to `COc1ccc(NC(=O)Cn2c(=O)cc(C)c3c(C)nn(-c4cccc(Cl)c4C)c32)cc1OC`, the activation was -11.5%.

For `Cc1ccccc1Cn1nc(C)c(NC(=O)c2cc(-c3ccc(F)cc3)on2)c1C`, the activation was 6.09%.

Consider `CCOc1ccc(CCNC(=O)c2csc3c2CCCCC3)cc1`, for which the activation was 3.74%.

As to `Cn1c(C(=O)Nc2cccc(C(F)(F)F)c2)cc2c(=O)n3ccccc3nc21`, the activation was 4.29%.

For the molecule `CC(C)Cn1c(=O)c2ccccc2n2c(-c3cccc(Cl)c3)nnc12`, the activation was -0.202%.

Consider `Cc1c(NC(=O)Nc2ccc(F)c(Cl)c2)c(=O)n(-c2ccccc2)n1C`, for which the activation is -8.62%.

As for `Cc1ccc(NC(=O)c2ccc(CN3CC(=O)N4CCCCC4C3=O)cc2)c(Cl)c1` (stereo not drawn), the activation was -8.29%.

As to `Cc1cccc(CNS(=O)(=O)c2ccc(-c3cnc(C4CC4)o3)cc2)c1`, the activation was -14.5%.

As for `Cc1ccc(NC(=O)c2nc(S(=O)(=O)Cc3cccc(C)c3)ncc2Cl)cc1`, the activation was -21.8%.

`Cc1nc2ccc(S(=O)(=O)NC(C(=O)NCc3ccccc3Cl)C(C)C)cc2s1` (stereo not drawn): the activation was 7.27%.

For `CCc1cccc(NC(=O)c2cc(-c3ccccc3)n[nH]2)c1`, the activation is -0.275%.

Take `CCC(=O)N1CCc2cc(Br)cc(S(=O)(=O)CCC(=O)N3CCN(c4ccc(F)cc4)CC3)c21`: the activation was 1.23%.

For the molecule `O=C(Nc1nnc(S(=O)(=O)N2CCOCC2)s1)c1cccc(Br)c1`, the activation is 93.4% (active).

Turning to `Brc1cccc(-c2nnn3c2nc(NC2CCCCC2)c2ccccc23)c1`, the activation is -7%.

For the molecule `CCc1nc2ccc(C(=O)N3CCN(c4cccc(Cl)c4)CC3)cc2nc1CC`, the activation was -29.3%.

For the molecule `COc1ccc(CNC(=O)CCc2c(C)nn(-c3ccc(N4CCCC4)nn3)c2C)cc1`, the activation was -8.15%.

In the case of `COc1ccc(NC(=O)Cn2c(=O)n(Cc3ccc(C(=O)NCc4ccccc4Cl)cc3)c(=O)c3ccccc32)cc1`, the activation was -4.2%.

Turning to `Cc1cccc(N2CCN(C(=O)c3cnc(N4CCCC4)nc3C)CC2)c1C`, the activation is 36.6%.

Take `CCN(C(=O)Cn1c(=O)nc(-c2ccccc2)c2cc(Cl)ccc21)c1cccc(C)c1`: the activation is -7.41%.

Turning to `O=c1c2ccccc2n(Cc2cccc(Cl)c2)c(=O)n1Cc1ccccc1`, the activation was -10.4%.

For the molecule `O=C(O)CCCc1ccccc1`, the activation is 6.7%.

Regarding `CCOC(=O)C(Cc1ccccc1)NC(=O)CCc1c(C)nc2c(c(C)nn2-c2ccc(C)c(C)c2)c1C` (stereo not drawn), the activation is -3.74%.

Take `CCCCNC(=O)c1cc(-c2ccc(Cl)c(Cl)c2)on1`: the activation was 8.61%.

Take `O=C(CSc1oc(-c2ccccc2)nc1S(=O)(=O)c1ccc(Br)cc1)NC1CCCCC1`: the activation is -14.8%.

Regarding `COc1cccc(-c2cc(C(=O)Nc3ccc(C)cc3)[nH]n2)c1`, the activation was 64.6% (active).

Turning to `CCNC(=O)CC1C(=O)N(c2ccc(F)cc2)C(=O)N1Cc1ccc(C)cc1` (stereo not drawn), the activation was 0.37%.

Consider `O=C(CCS(=O)(=O)c1cc(Br)cc2c1N(C(=O)C1CC1)CC2)Nc1ccc(C(F)(F)F)cc1`, for which the activation was -8.56%.

Turning to `Cc1oc2ccc(O)c(CN3CCC(C)CC3)c2c1C(=O)Nc1ccccc1`, the activation was 17.2%.

For `Cc1cccc(NC(=O)Cn2nc(-c3ccc(Cl)cc3)c3ccccc3c2=O)c1`, the activation was -2.07%.

For the molecule `Cc1cccc(OCCCC(=O)Nc2sc3c(c2C(N)=O)CCC(C)C3)c1` (stereo not drawn), the activation is 70.3% (active).

Take `O=C(NCCc1ccccc1)c1ccc2c(c1)N(Cc1ccccc1)C(=O)c1ccccc1S2(=O)=O`: the activation is 92.4% (active).

On to `O=C(Nc1nnc(S(=O)(=O)N2CCCc3ccccc32)s1)c1cccc(F)c1`, for which the activation is 45.3%.

As to `Cc1ccc(N(CC(=O)Nc2cc(C)cc(C)c2)S(=O)(=O)c2cccc3nonc23)cc1`, the activation is -3.71%.

Regarding `COc1ccc(CNC(=O)Cc2coc3ccc(C(C)C)cc23)cc1`, the activation was -15.8%.

On to `COc1ccc(-c2c(C)c3ccc(O)c(CN4CCCC4)c3oc2=O)cc1OC`, for which the activation was -5.21%.

Consider `O=C(OCc1ccccc1)c1ccc(O)cc1`, for which the activation was 68.1% (active).

As to `Oc1c(C(c2ccc(F)cc2)N2CCN(Cc3ccccc3)CC2)sc2nc(-c3ccco3)nn12` (stereo not drawn), the activation was 64.8% (active).

As for `Cc1ccc(C(=O)Nc2ccc(OCc3cc(=O)n4c(C)csc4n3)cc2)cc1`, the activation is 3.91%.
